# Source: PubChem (National Center for Advancing Translational Sciences (NCATS))
# Hits are enriched below; roughly 6.6% of the tested compounds scored in any of these assays.
# HT1080-NT tox: qHTS for induction of synthetic lethality in tumor cells producing 2HG: qHTS for the HT-1080-NT fibrosarcoma cell line; HT-1080-NT fibrosarcoma viability, CellTiter-Glo ATP luminescence, 48 h; Potency, µM (series often up to 46.1 µM), for inactives: top-dose activity, negative = less viability, usual class: cytotoxic; actives 1.6% (n = 360,000); AID 686970, 2013;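 note: NT is the 2HG producing partner of a matched IDH1 knockdown line; 0% = DMSO-treated cells and -100% = media-only wells without cells; nearly all actives have a fitted effect of over 55% in size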
#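 Viability by CellTiter-Glo luminescence after 48 h compound exposure at 37C of HT-1080-NT cells (750/well, RPMI, 5% FBS). % activity scaled between DMSO wells and medium-only wells, then curve-fitted and categorized by curve class.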
# HT1080 IDH1KD tx: qHTS for induction of synthetic lethality in tumor cells producing 2HG: qHTS for the HT-1080-IDH1KD cell line | actives 2% (n = 360,000) | HT-1080 IDH1 knockdown viability, ATP luminescence, 48 h | Potency, µM (highest dose often 46.1 µM), inactives show top-dose activity, negative = toxicity, actives largely listed as cytotoxic;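 note: 0% = DMSO wells and -100% = cell-free medium wells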
#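 HT-1080-IDH1KD cells (IDH1 knocked down), 750/well in RPMI with 5% FBS, treated with compound 48 h at 37 degrees C. Viability by CellTiter-Glo luminescence, normalised to DMSO and no-cell wells; concentration-response curves classed.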
# KB-V1 MDR tox: qHTS assay for MDR1-selective chemotherapeutics: Primary screen using the drug-selected MDR subline cells KB-V1. AID 1347076, 2019. KB-V1 MDR cells viability, CellTiter-Glo, 72 h. actives 3.4% (n = 400,000). Potency, µM (highest dose often 46.1 µM), most hits filed as cytotoxic; note: % is set by controls: 0 for no effect and ±100 for the full control effect; nearly all actives have a fitted effect of over 60% in size
#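 Cytotoxicity via CellTiter-Glo luminescence after 72 h compound exposure at 37 degrees C. Cells: drug-selected KB-V1 line, DMEM phenol-red free plus 10% FBS. Compounds tested at multiple concentrations; normalized data fitted to concentration-effect curves.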
# KB-3-1 cytotox: qHTS assay for MDR1-selective chemotherapeutics: Primary screen using the parental adenocarcinoma cell KB-3-1; KB-3-1 viability, CellTiter-Glo ATP luminescence, 72 h; Potency, µM (highest dose often 46.1 µM), most hits filed as cytotoxic; actives 1.4% (n = 400,000); AID 1347075, 2019; note: % is set by controls: 0 for no effect and ±100 for the full control effect; nearly all actives have a fitted effect of over 60% in size
#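 Luminescent ATP read-out (CellTiter-Glo) measures survival of drug-naive KB-3-1 cells after 72 h compound exposure at 37 °C. Titration series was screened from lowest to highest concentration, with DMSO vehicle plates as background controls.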
# TGFb inhibitor: qHTS for Inhibitors of TGF-b; actives 1.2% (n = 410,000); Potency, µM (top dose mostly 46.1 µM), for the others: top-dose activity, negative = inhibition, usual class: inhibitors; HepG2 CAGA-GFP TGF-b/SMAD3 reporter, GFP fluorescence, 18 h; TGF-beta stimulated, 500 pg/mL final; note: % is set by controls: 0 for no effect and ±100 for the full control effect; nearly all actives have a fitted effect of over 65% in size
#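 HEPG2 CAGA-GFP, 1000 cells/well; 2 h settle, 37 C; cpd via pin tool; TGF-b 500 pg/mL final; 18 h, 37 C; GFP imaging ex488/em500-530; %Activity normalised to -TGF-b and +DMSO controls; CRC fit, curve class.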
# HepG2 tox: qHTS for Inhibitors of TGF-b: Cytotox Counterscreen | Potency, µM (highest dose often 46.1 µM), for inactives: top-dose activity change, negative = cytotoxicity, actives largely listed as cytotoxic | HepG2 CAGA-GFP viability, ATP luminescence, 18 h | AID 588856, 2011 | actives 0.76% (n = 410,000)
#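 HepG2 CAGA-GFP cells (1000/well, DMEM with 1% FBS) received compound, then TGF-beta at 500 pg/mL final, and were incubated 18 hours at 37 degrees C. Viability was read by CellTiter-Glo luminescence. Media-only wells were set as complete cell-killing and DMSO as no toxicity.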
# Numbers without * were called inactive; i = inactive; ? = inconclusive; nt = not tested or not shown. Calls come from the whole dose curve; as a rule, active = well fitted curve in the direction sought with a large enough effect; inconclusive = small, poorly fitted or top-dose-only effect, or another doubt; inactive = no such curve, though single readings can be large; an effect the other way counts as inactive or inconclusive. Potency is the fitted concentration of half-maximal effect.
SMILES,HT1080-NT tox,HT1080 IDH1KD tx,KB-V1 MDR tox,KB-3-1 cytotox,TGFb inhibitor,HepG2 tox
O=C1NC(c2ccc(Br)cc2)=N/C1=C/c1ccco1,-14%,-23%,i,i,0%,5%
Cc1ccc2c(c1)C(=O)C(=O)N2CCOc1ccccc1,7.3µM*,21µM*,?,?,?,-9%
CC(OC(=O)/C=C/c1ccco1)C(=O)Nc1cccc([N+](=O)[O-])c1 (stereo not given),4%,2%,18µM*,?,-4%,-31%
COc1ccc(NC(=O)c2cc3ccccn3n2)cc1,-6%,-15%,?,i,-6%,-22%
CN(C)CCCNC(=O)c1ccc(CN(c2ccccc2)S(C)(=O)=O)cc1,17%,8%,i,i,2%,-21%
C=CCOc1ccc(/C=C2\SC(N)=NC2=O)cc1OC,-1%,2%,i,i,6%,-6%
COC(=O)C1CCN(S(=O)(=O)CCNC(=O)c2cccc(OC)c2)CC1,9%,5%,i,i,-9%,15%
COc1ccc(OC)c(NC(=O)Cn2cc(C#N)c3ccccc32)c1,5%,0%,?,i,-1%,-3%
CCOc1ccc(/C=N/NC(=O)c2c(C)n(C)c3ccc(OC)cc23)cc1,?,?,13µM*,8.2µM*,?,27%
Cc1ccc(-c2c(C(=O)NCc3ccccc3)oc(=O)c3ccccc23)cc1,2%,2%,?,i,-2%,4%
Cn1c(SCc2ccc(F)cc2)nnc1-c1cccs1,21%,-10%,16µM*,i,-23%,2%
Cc1ccc(N(Cc2ccccc2)C(=O)c2cc(S(=O)(=O)N3CCOCC3)ccc2F)cc1,22%,12%,9.2µM*,i,-9%,2%
CNC[C@@H]1Oc2cc(Br)ccc2S(=O)(=O)N([C@@H](C)CO)C[C@@H]1C,8%,14%,i,i,8%,-1%
CCc1ccccc1NC(=O)C1CCCN(c2nnc(-n3c(C)ccc3C)s2)C1 (stereo not given),nt,nt,nt,nt,nt,-19%
Cn1c(-c2ccc3c(c2)OCO3)cnc1NCc1cccc(Cl)c1,?,?,?,i,-17%,-30%
Cc1ccc(C(=O)N/C(=C\c2ccc(-c3ccc(Br)cc3)o2)C(=O)NCCCN(C)C)cc1,?,23µM*,?,5.8µM*,7.1µM*,4.5µM*
Cc1ccc(-c2csc(=Nc3cccnc3)n2CCCN2CCCC2=O)cc1C,-23%,-12%,?,?,-9%,-54%
O=C(NC1CCN(Cc2nnnn2CCc2ccccc2)CC1)c1ccccc1F,0%,-6%,16µM*,i,-13%,-6%
N#C/C(=C\c1ccc(Br)cc1)c1nc(-c2cc3cc(Br)ccc3oc2=O)cs1,nt,nt,?,i,-1%,10%
O=C(N/N=C/c1ccsc1)c1cc(-c2cccs2)nc2ccccc12,?,?,13µM*,?,-3%,-16%
CC(C)N(Cc1nc(-c2ccc(Cl)cc2)no1)C(=O)/C=C/c1ccccc1,-2%,-9%,16µM*,i,?,2%
